Source: ChEMBL document CHEMBL4513216, “Probing the Open Global Health Chemical Diversity Library for Multistage-Active Starting Points for Next-Generation Antimalarials” (ACS Infect Dis, 2020)
Among all 69,000 compounds or so, about 8,600 (12%) showed an effect of 50% or more. This excerpt belongs to a sample that is enriched for strong results.

System: Plasmodium berghei
Test: Screen against P. berghei liver stage (PbLuc), transformed with Luciferase, at 10uM
Format: functional, HepG2
Details: tested at 10 uM

Row | SMILES | INHIBITION [%]
1 | CN1CC(=O)N(c2ccsc2)CC12CCN(C(=O)c1ccccc1)C2 (stereo not drawn) | 45.5
2 | O=C(CCn1ccc2cc(Br)ccc21)NC[C@@H]1CCCN2CCCC[C@H]12 | 49
3 | CO[C@@H]1CN(c2ccccc2)S(=O)(=O)[C@@]12CCN(C)C2 | 32.1
4 | COc1cccc([C@H]2CN(C(=O)c3cc(C)on3)C[C@@H]2N)c1 | 23.5
5 | COc1ncccc1CN1C[C@@H]2COC[C@]2(COCC(=O)N(C)C)C1 | -3.52
6 | Cc1cccn2cc(CC(=O)N(CCN(C)C)CC3CCCO3)nc12 (stereo not drawn) | 58.5
7 | CCOC[C@@H]1CCC[C@@]12CN(Cc1cccnc1)CCO2 | 48.6
8 | CN(C)CC1(O)CCCN(Cc2cnc(-c3ccco3)nc2)CC1 (stereo not drawn) | 6.28
9 | CCN(Cc1ccc(C(C)=O)cc1)CC1CCOCC1 | 14.6
10 | Cc1cccc(C(=O)NCCCN2CCc3ccccc3C2)c1C | 21.5
11 | NCc1ccccc1Sc1ccc(O)cc1 | 39.4
12 | COc1ccc(-c2nc(C#N)c(N(C)C)o2)cc1S(=O)(=O)N(C)C | 12.8
13 | Cc1ncc(CN2CCN(C(=O)C3CCC3)[C@@H]3CS(=O)(=O)C[C@@H]32)cn1 | 14.8
14 | COc1cccc2c1ccn2CCNC(=O)C1CCC1 | -46.8
15 | Cc1nnc([C@]23COC[C@H]2CN(S(=O)(=O)c2cccnc2)C3)o1 | -2.26
16 | Cc1nn(C)c(C)c1CCn1cncc1-c1ccc2c(c1)CC(C)N2C (stereo not drawn) | 22.8
17 | O=C(CCc1ccccc1Br)NS(=O)(=O)c1ccc2c(c1)OCCO2 | 25.6
18 | Cc1ccoc1C1=NNC(=CN2CCn3c(C)nnc3C2)O1 | -21.7
19 | Cn1cc(C2COC3(CCN(C(=O)c4ccsc4)CC3)C2)cn1 (stereo not drawn) | 69.5
20 | Cc1ccc(CNCC2Cn3nnc(-c4cccc(F)c4)c3CO2)o1 (stereo not drawn) | 18.2
21 | CCn1cc(CN2CCN(C(=O)N3CCOCC3)CC2)cn1 | 43.4
22 | O=C1CN(C(=O)c2cccc(OCc3cscn3)c2)CCN1 | 61.5

Row | SMILES | INHIBITION [%]
23 | CC(C)C(Sc1nncn1C1CC1)C(=O)NCc1cccnc1 (stereo not drawn) | -38
24 | CC1(C)CN=C(N2CCN(CC3CCCCO3)CC2)S1 (stereo not drawn) | 27.6
25 | CN(C)CCn1ccnc1C1CCN(c2cc(N)nc(N)n2)CC1 | 50.5
26 | O=S(=O)(Nc1cnc(N2CCOCC2)nc1)c1ccc(C(F)(F)F)cc1 | -18
27 | Cn1c(=O)c2cc(C(=O)NCc3ccccn3)ccc2n(C)c1=O | 26.3
28 | O=C([C@H]1C[C@@H]2CCN(C3CCOCC3)C[C@@H]2O1)N1CCOCC1 | -15.5
29 | CCn1ncc2c1C(COCC1CC1)CN(C(=O)c1ccncn1)C2 (stereo not drawn) | 26.4
30 | COC1CCN(C(=O)COC(C)=O)CC(=O)N(C)c2ccccc21 (stereo not drawn) | 32.1
31 | COc1ccc(Cl)cc1C(=O)N1CCCC(c2cc(C)[nH]n2)C1 (stereo not drawn) | -2.53
32 | Cc1cccc(CN(Cc2cccnc2)C2CC(C)(C)NC(C)(C)C2)n1 | 35.2
33 | Cc1cc(C(F)(F)F)nc(CNC(=O)CCC2CCCCN2C)n1 (stereo not drawn) | 38.7
34 | Cc1cc(C(=O)N(C)Cc2cccs2)nc(N2CCOCC2)n1 | 19.3
35 | Cc1ccc(S(=O)(=O)NC(=O)C2(c3ccc(F)cc3)CCC2)c(C)c1 | 20
36 | O=C1CN(C(=O)OCc2ccccc2)CC(O)CN1Cc1ccco1 (stereo not drawn) | 34.3
37 | O=C(c1cc[nH]n1)N1CC[C@@H]2CN(Cc3cccnc3)S(=O)(=O)[C@@H]2CC1 | 76.4
38 | CN(Cc1ccc2c(c1)OCO2)Cc1nc(Cc2ccccc2)no1 | 9.56
39 | O=C(N1CCCC1)N1CCO[C@H]2[C@@H](OCc3cccnc3)CC[C@@H]21 | -26.5
40 | Cc1cnn(CCNCC(O)c2cccc(Br)c2)c1 (stereo not drawn) | 16.8
41 | OC1(CN2CCCC2)COCCN(c2nnc(-c3ccccc3)s2)C1 (stereo not drawn) | 26.6
42 | Cc1noc(C)c1CN(C)Cc1csc(-c2ccccc2F)n1 | 62.8
43 | CCN1C(=O)[C@H]2CN(CC(C)C)C[C@H]2C12CCN(C(=O)NC(C)C)CC2 | -16.9
44 | Cc1cc(NCCCC(F)(F)F)n2nc(C)cc2n1 | 42.3

Row | SMILES | INHIBITION [%]
45 | O=C(c1ccoc1)N1CCn2cnc(COCC3CC3)c2C1 | 56.7
46 | CCOCC1CN(C(=O)CS(C)(=O)=O)Cc2cnn(C)c21 (stereo not drawn) | 19.5
47 | Cc1nc(-c2ccsc2)ccc1C(=O)NCC(C)N1CCOCC1 (stereo not drawn) | -24.275
48 | Cc1cnc(N2CCn3cc(CNC(=O)CC4CC4)nc3C2)nc1 | 25.6
49 | CN(CC(=O)N(CCC#N)c1ccccc1)C1CCc2ccccc21 (stereo not drawn) | 28.9
50 | N#Cc1cccc(N2CCC(CO)(CCCc3ccccc3)CC2)n1 | 22
51 | Cc1noc(C)c1CN1CCO[C@H]2CN(Cc3cccnc3)C[C@H]21 | 14.6
52 | O=c1cc(CN2CCCC2)nc2n1CCCN(Cc1ccco1)C2 | 0.804
53 | CCC(CC)c1cc(CNC(=O)N2CCCC(C(=O)NC)C2)on1 (stereo not drawn) | 64.6
54 | COc1ccccc1-c1cc(C(=O)N(C)C)c2cnn(C)c2n1 | -8.9
55 | Cn1cnc2cc(C(=O)NS(=O)(=O)c3ccccc3Cl)ccc21 | -32.1
56 | NC(=O)c1cnc2n1CCN(C(=O)c1ccc(-c3cc[nH]n3)cc1)C2 | 11.7
57 | CC(O)c1cccc(N2CCC3(CC2)Nc2ccccc2NC3=O)n1 (stereo not drawn) | 0.705
58 | CC(C)(C)c1n[nH]c(C2CN(C(=O)c3cc(C4CC4)on3)CCO2)n1 (stereo not drawn) | 35.5
59 | CCn1nccc1S(=O)(=O)N1CCC2(CCCN(C(C)C)C2=O)C1 (stereo not drawn) | 33
60 | O=C(COCC1CCCO1)N1CCCN(Cc2ccccc2F)CC1 (stereo not drawn) | 53
61 | CC(=O)N1CC(=O)N(c2ccsc2)CC12CCN(Cc1ccoc1)C2 (stereo not drawn) | -3.58
62 | CSCC(C)(O)CNS(=O)(=O)c1ccc(F)cc1 (stereo not drawn) | 12.3
63 | Cc1ccc(CN2CCO[C@H]3[C@@H](OCc4cccnc4)CC[C@@H]32)o1 | 15.6
64 | O=C(NCCCF)N1CCC(n2ccc(C(F)(F)F)n2)CC1 | 36.3
65 | CN(C)S(=O)(=O)N1CCN(Cc2ccnc(N3CCCC3)n2)CC1 | 7.52
66 | O=C(Cc1cccnc1)N1CCC2(CCN(CC3CCCCC3)C2)CC1 | 26.4

Row | SMILES | INHIBITION [%]
67 | N#Cc1ccc(CNC(=O)NCCNC(=O)C2CCCC2)c(F)c1 | 52.8
68 | Cc1cc(CN2C[C@H](N3CCOCC3)[C@@H]3OCCC[C@@H]32)oc1C | 26.4
69 | CCCC1COCCN1Cc1ccc(NC(C)=O)cc1 (stereo not drawn) | -30
70 | Cc1ncsc1CN1CCn2c(COCC3CC3)cnc2C1C (stereo not drawn) | 18.5
71 | N#Cc1ccccc1CN1CCCC(c2nccn2CC2CC2)C1 (stereo not drawn) | 33.4
72 | Cc1ccc(-c2cc(C(=O)NCCCc3csc(N)n3)[nH]n2)o1 | 64.6
73 | CC(=O)Nc1cnc(-n2ccnc2)nc1 | 13.8
74 | CC1(C(=O)N2CCOCC2)CN(Cc2cccnc2)CCO1 (stereo not drawn) | 2.71
75 | Cc1cc(CN(Cc2cccs2)CC2CCCO2)on1 (stereo not drawn) | 19.4
76 | Cn1cc(C2SCC(=O)Nc3c2c(=O)[nH]n3C2CCOCC2)cn1 (stereo not drawn) | -70.7
77 | C[C@@H]1CN(Cc2nc(C(N)=O)no2)CC[C@@]1(O)C1CCOCC1 | 59.1
78 | c1cnc(NC2COC3(CCN(Cc4ccoc4)CC3)C2)nc1 (stereo not drawn) | 3.25
79 | Cc1ccc(NC2CCN(C(=O)c3nccc4ccccc34)CC2)nn1 | -45.9
80 | O=C(Cc1cccnc1)N1C[C@H]2CC[C@@H](C1)N(Cc1ccccc1)C2=O | 40.4
81 | CC(C)Cc1noc(CN2CCOCC2C)n1 (stereo not drawn) | 51
82 | Cc1nc(Cc2ccc(F)cc2)cc(C2COCCN2)n1 (stereo not drawn) | 35.305
83 | O=C(CN1CCC(c2nnc(C(F)(F)F)o2)CC1)Nc1cccnc1 | -17.8
84 | COc1ccc(CN(C)[C@@H]2CN(C(=O)c3ccnn3C)C[C@H]2O)cc1 | -55
85 | Cc1oncc1C(=O)N1CCC2(CC1)CC(N1CCOCC1)C2 | -15.9
86 | Cn1cc(CN2CCC3(CC(=O)N(c4ccc5c(c4)OCO5)C3)C2)cn1 (stereo not drawn) | 27.3
87 | CS(=O)(=O)N1CC[C@H]2OCC[C@@]2(C(=O)NCC2CC2)C1 | 42.1
88 | CCOc1ccc(CCCC(=O)N2CC[C@H](NC(C)=O)C2)cc1C | 16

Row | SMILES | INHIBITION [%]
89 | CN(C)C(=O)N1CC[C@@H](O)[C@@H]1Cc1cnn(C)c1 | 19.5
90 | COCCN(Cc1ccoc1)C(=O)c1ccccc1OC | 28.4
91 | CCCOc1ccc(CNc2cncc(-n3cccn3)n2)cc1 | 82.6
92 | Cc1ccc(N2CCCC(NCc3cscn3)C2)nn1 (stereo not drawn) | 26.8
93 | Cc1cccc(CCC(=O)Nc2ccnn2C2CCS(=O)(=O)C2)c1 (stereo not drawn) | 37.1
94 | CC(=O)N1CCCC1c1cc(N2CCN(CC(C)(C)C)CC2)cc(C)n1 (stereo not drawn) | 51.5
95 | c1cnc(N2CCO[C@H]3CN(CC4CCCC4)C[C@H]32)cn1 | 42.1
96 | Cn1ccnc1C(=O)NC[C@@H]1OC[C@H]2CN(S(C)(=O)=O)CC[C@H]21 | 64.7
97 | CCC(C(=O)NC1(CN2CCOCC2)CCCC1)n1cccn1 (stereo not drawn) | 30.9
98 | c1cnc(-c2cnc(N3CCSCC3)nc2C2CC2)cn1 | 64.3
99 | Cc1cnc(C)c(N2CCN(Cc3ccc(C)c(C)c3)CC2)n1 | 75
100 | CC(C)c1nc(CN2CCN(C(=O)CC3CCCCC3)CC2)no1 | -3.21
101 | CCC(CNC1CCN(C(=O)N(C)C)CC1)Oc1ccccc1C (stereo not drawn) | 18.2
102 | COc1ccc(-n2cnnc2SCC(C)(C)O)cn1 | 1.28
103 | CC(CNC(=O)c1ccc(Cl)cc1F)N1CCCC1 (stereo not drawn) | 51.4
104 | O=C1C(NS(=O)(=O)c2cccc(F)c2)CCN1Cc1ccccc1 (stereo not drawn) | -5.25
105 | O=C(Nc1ccccc1)c1ccc2c(c1)C1(CCCCC1)CN2 | 90.1
106 | CC(C)Cc1ncc2c(n1)CN(c1nc3ccccc3cc1CO)C2 | 33.9
107 | Cc1nc2c(c(NCC(O)c3ccccc3Cl)n1)CCNCC2 (stereo not drawn) | -32.6
108 | CCOc1nnc(CN2CCN(CCOC)C(C)C2)s1 (stereo not drawn) | 51.7
